According to PubChem BioAssay AID1490 (National Center for Advancing Translational Sciences (NCATS), 2009):
“And” between values parts separate entries of the source, which are not always exact repeats. Identical values can stand only once. The whole screen tested about 310,000 compounds, of which about 11,000 (3.5%) were called active. About 4% were inconclusive and are not listed. The call rests on the fitted dose curve; in most records, active means well fitted inhibition curve with a large enough effect; inconclusive means small, poorly fitted or top-dose-only effect, or another doubt; inactive means no such curve, though single readings can be large or run the other way. The list comes from a sample in which actives are over-represented; it also holds similar structures and randomly drawn compounds.

target: 4'-phosphopantetheinyl transferase ffp (Bacillus subtilis) (UniProt Q9F4F7); assay: qHTS Assay for Inhibitors of Bacillus subtilis Sfp phosphopantetheinyl transferase (PPTase); settings: Biochemical Sfp PPTase activity;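 further: the enzyme is Sfp with the accession as filed and its product quenches rhodamine fluorescence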;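 on Largest response in the series, negative = inhibition: 0% = enzyme reaction without inhibitor and -100% = no enzyme wells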
Procedure, shortened: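 Fluorescence-quenching assay with 15 nM Sfp, 5 uM rhodamine-CoA and 12.5 uM BHQ-2-labelled ybbR peptide in pH 7.6 Hepes/MgCl2 buffer. Enzyme was pre-incubated with compound for 15 min at room temperature. Rate was taken from the 30-min fluorescence change (525/598 nm).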
Potency means the concentration at half of the fitted maximal effect.

Largest response in the series, negative = inhibition, inactive:
O=C(Nc1cccc(C(F)(F)F)c1)c1cc(Br)cc(Br)c1O -10.2%, CC(C)(C)C(=O)NC1CC2CCCC(C1)N2C(=O)Nc1ccccc1F (centres undefined) 15.8%, CCCc1c(C(=O)N/N=C(\C)CCc2ccc(OC)cc2)nnn1-c1nonc1N 10.3%, COc1cc(CN2CCC(C(N)=O)CC2)ccc1OCc1ccccc1 -21.1%, Cc1ccc(C(CNC(=O)Nc2ccccc2)N2CCN(C)CC2)cc1 (centres undefined) 6.82%, COc1cccc(-c2noc(C3CCCN(C(=O)c4ccc(F)cc4)C3)n2)c1 (centres undefined) 12.5%, COc1ccc(C2c3[nH]c4ccccc4c3C[C@H]3C(=O)N(CC(C)C)CC(=O)N23)c(OC)c1 (some centres undefined) -0.0198%, COc1ccc(/C=N/Nc2ccccc2C(=O)O)cc1 11.5%, COc1ccc(-c2cc(C(=O)N3CCN(c4ccc(F)cc4)CC3)no2)cc1 8.09%, Cc1ccc(S(=O)(=O)NCC(=O)N2CCOCCOCCOCCOCC2)cc1 7.3%, CCOC(=O)N1CCN(C(=O)C(C)NC(=O)c2ccco2)CC1 (centres undefined) 26.5%, COc1ccc(OC)c(-c2c(=O)n(OCc3ccccc3Br)c3ccccc3[n+]2[O-])c1 9.79%, COc1ccccc1N1CCN(C(=O)c2ccc(NC3=NC4CS(=O)(=O)CC4S3)cc2)CC1 (centres undefined) 11.2%, Cc1ccccc1/C=C\c1nc(O)c([N+](=O)[O-])c(=O)[nH]1 2.6%, Cn1c(CNc2nc(-c3ccccc3)cs2)nnc1SCC(=O)c1ccccc1 3.73%, CCn1c(=O)c(=O)[nH]c2c(=O)oc3ccc(S(=O)(=O)Nc4ccc(OC)cc4)cc3c21 5.45%, CCCCNC(=O)CCn1nc(-c2ccc(Cl)cc2)ccc1=O 10.2%, CCn1c(SCC(=O)Nc2ccc(Br)cc2)nc2sc3c(c2c1=O)CCN(C)C3 2.9%, CSc1cc(C)[nH]c(=O)n1 7.92%, Cc1ccc2c(c1)N(S(=O)(=O)c1cc(-c3cc(C)no3)ccc1C)CCO2 -4.57%, COc1ccc(CNC(=O)CN(C(=O)c2csnn2)c2cnc3ccccc3c2)cc1 15.4%, CC(C)N(C(=O)Cn1cc(S(=O)(=O)CC(=O)N2CCOCC2)c2ccccc21)C(C)C 4.5%, COc1cc(C(=S)N2CCOCC2)cc(OC)c1OC(=O)c1cc([N+](=O)[O-])cc([N+](=O)[O-])c1 4.17%, CC(=O)NCCC(=O)Nc1cc(S(=O)(=O)N2CCOCC2)ccc1N1CCOCC1 23.2%, Cc1ccc(NC(=O)C2CCCN2S(=O)(=O)c2cccc3cccnc23)c(C)c1 (centres undefined) 10.9%, O=C(c1cc(C(=O)N2CCN(c3ccc(F)cc3)CC2)cc([N+](=O)[O-])c1)N1CCN(c2ccc(F)cc2)CC1 21.7%, CCc1ccc(Oc2coc3cc(O)ccc3c2=O)cc1 12.7%, C[C@H](NC(=O)C1CC(=O)N(c2ccc3c(c2)OCO3)C1)C(=O)NCc1ccco1 (some centres undefined) 4.65%, COC(=O)C1=CN(Cc2ccc(OC)cc2)C=C(C(=O)OC)C1c1ccc(O)c(OC)c1 -3.15%, CCCOc1ccc(C2=CSC3=NCCN23)cc1Cl 16%, CCN(CC)CCC(c1ccc2c(c1)OCO2)c1c(OC)cc(OC)c2c(-c3ccccc3)cc(=O)oc12 (centres undefined) -27% and -23.4%, O=C(COc1ccc(S(=O)(=O)Nc2cccc(C(F)(F)F)c2)cc1)N1CCOCC1 9.23%, COc1cc(C(=O)NN(CCC#N)C2=NS(=O)(=O)c3ccccc32)cc(OC)c1OC 11.7%, Cc1coc2c1c(C)cc1oc(=O)c(CC(=O)NCC(=O)N[C@H](C(=O)O)C(C)C)c(C)c12 1.89%, CCOC(=O)C1(Cc2ccccc2C)CCCN(S(C)(=O)=O)C1 (centres undefined) -1.45%, COc1ccc2c(C)cc3nnnn3c2c1 7.5%, CCc1ccc(OCC(=O)OC(C)C(=O)NC2CC2)cc1 (centres undefined) 6.01%, O=C(CN1CCCC1)Nc1sc2c(c1C(=O)Nc1ccccc1)CCCC2 -1.37%, Cc1cc(Cl)ccc1NC(=S)NCCCN1CCCC1=O 5.94%, CC(=O)NC(Cc1c[nH]c2ccccc12)C(=O)O (centres undefined) 23%, CCN(CC)c1ccc(NC(=O)c2ccc(Cl)nc2)cc1 2.36%, O=C(NCCc1ccccc1Cl)C1CCC(=O)N(CCCc2ccccc2)C1 (centres undefined) -2.68%, CCn1c(SCC(=O)c2ccc(Cl)s2)nnc1-c1cccs1 -7.42%, CCc1ccccc1NC(=O)c1ccc2c(c1)CCN2S(C)(=O)=O 10.6%, CN1CCN(C(=O)c2ccccc2NC(=O)COc2ccccc2Cl)CC1 18.2%, O=C(NC1CCCCC1)C1CCC(CNS(=O)(=O)c2ccccc2)CC1 (centres undefined) -16.9%, CS(=O)(=O)c1ccc2nc(NC(=O)CN3CCCCCC3)sc2c1 -29.2%

Potency, active:
Cc1cccc(N2C(=O)SC(SC(=Nc3ccccc3)Nc3ccccc3)C2=O)c1 (centres undefined) 10 µM, CCOC(=O)C(=O)C1C(=O)Nc2ccccc21 (centres undefined) 25.1 µM, CC1(c2ccccc2Cl)NC(=O)N(CC(=O)NC(=O)NCc2ccco2)C1=O (centres undefined) 79.4 µM, CCOC(=O)c1ccc(-c2ccc(C(=O)Nc3cccnc3)o2)cc1 44.7 µM, CC(=O)N1CSCC1C(=O)O (centres undefined) 20 µM, CC(NC(=O)CSc1nc2c(cc1C#N)CN(C)CC2)c1ccccc1 (centres undefined) 56.2 µM, O=C1CCCN1CCCNC(=S)Nc1ccc(F)c(Cl)c1 14.1 µM, Cn1cc(-c2nc3cnc(N4CCNCC4)nc3n(CCc3ccccc3)c2=O)c2ccccc21 39.8 µM, CCCCCCCCCCOC(=O)Cn1c(COc2ccc(C)cc2)[n+](C)c2ccccc21 31.6 µM, O=C(Oc1ccc(C(=S)N2CCOCC2)cc1)c1ccc(F)cc1 50.1 µM, NC(=S)c1ccc(C(N)=S)o1 56.2 µM, CN1CCc2c(sc3c2c(NCc2ccco2)nc2nnnn23)C1 11.2 µM
